# Source: PubChem BioAssay AID624337 (National Center for Advancing Translational Sciences (NCATS), 2012)
# Records with an inconclusive call do not appear. A number with no mark means an inactive call. Activity calls are given as the source filed them. Calls follow the shape of the dose curve; as a rule, active = well fitted curve in the direction sought with a large enough effect; inconclusive = small, poorly fitted or top-dose-only effect; inactive = flat fitted curve, though single readings scatter.
# Test: Quantitative high throughput screen for delayed death inhibitors of the malarial parasite plastid: Hit Validation with Dd2 at 96hr using Flow Cytometry
# Settings: P. falciparum Dd2 growth; parasitemia, lower = inhibition: at 50 µM (top of the series)
# Text: The goal of this screen is to discover new antimalarial compounds that act by inhibiting the development of the apicoplast organelle in the malarial parasite Plasmodium falciparum. Some antibiotics, such as azithromycin and tetracycline, are known to interfere with the apicoplast translational machinery, and have a potent antimalarial effect. […] We developed a cell-based quantitative high throughput screen that leverages this "delayed death" phenotype to enrich for compounds that target the apicoplast. To detect small molecules that cause the delayed death phenotype, erythrocytes infected with firefly luciferase-expressing parasites were incubated with compounds for either one or two generations, corresponding to 48 and 96 hours, respectively. Growth inhibition was detected by a decrease in luciferase activity. Compounds that inhibited parasite growth in the second generation at least five-fold more potently than in the first generation were defined as delayed death inducing. These compounds were selected for confirmatory screening using a flow cytometry based assay. This hit validation assay used the Dd2 cell line and measured at 96 hours. NIH Molecular Libraries Probe Production Network [MLPCN] NIH Chemical Genomics Center [NCGC] MLPCN Grant: R21 NS059500 Assay Provider: David Fidock and Eric Ekland, Columbia University
# Test compounds were diluted in 20 microliters of complete media (RPMI 1640 with 0.5% w/v Albumax (GIBCO), 24 mM sodium bicarbonate (Sigma) and 10 ug/mL gentamycin (Gibco)) in clear 384-well plates (Greiner). All liquid handling was conducted using a Bio Tek Precision 2000 pipetting system. Twenty microliters of infected erythrocytes, 0.2% parasitemia (for 48 hour time points) or 0.1% parasitemia (for 96 hour time points) were added to the compound dilutions (1% hematocrit, final concentration; 40 microliters, total culture volume). The assay plates were incubated for 48 hours, or 96 hours, at 37 masculine C in a humidified chamber (Billups- Rothenberg, Del Mar, CA, USA), gassed with 5%CO2/5%O2/ 90%N2. After two generations (96 hours), 5 microliters of culture were harvested and transferred to a second 384 well plate for fluorescent staining. Samples were stained with 30 microliters of 2 x SYBR Green I (Invitrogen) and 150nM MitoTracker Deep Red (Invitrogen) diluted in 0.9% NaCl, 0.2% dextrose (Baxter) supplemented with 2.5% Fetal Calf Serum (Gibco) (saline/FCS). Mature erythrocytes lack nuclei and mitochondria, therefore only parasitized erythrocytes retain the SYBR Green I and MitoTracker Deep Red. After 30 minutes at 37 masculine C, the stained cells were diluted in an additional 60 microliters of saline/FCS. The samples were harvested directly from the 384 well plate using a Hypercyt High Capacity Flow Platform (Intellicyt) paired with a C6 Flow Cytometer (Accuri). The flow cytometry files were analyzed using FlowJo software (FlowJo).
SMILES,Potency,"parasitemia, lower = inhibition"
CCCCN(CCCNC(=O)c1ccc(CS(=O)(=O)c2ccc(OC)cc2)o1)Cc1ccccc1,1.66 µM (active),
COc1ccc2cc3cc(C(=O)Nc4ccc5c(c4)OCO5)oc3nc2c1,24.9 µM (active),
CCC(=O)OC1C(N(C)C)CC(C)O[C@H]1O[C@H]1[C@H](C)[C@@H](O[C@H]2CC(OC)[C@@H](O)C(C)O2)[C@H](C)C(=O)O[C@@H](CC)[C@](C)(O)[C@@H](O)[C@H](C)C(=O)[C@@H](C)C[C@]1(C)O (some centres not stated),4.56 µM (active),
Cc1c(F)c(N2CCNC(C)C2)cc2c1c(=O)c(C(=O)O)cn2C1CC1 (configuration not stated),0.479 µM (active),
Cc1ccc(CN2CCC(n3nccc3NC(=O)c3ccccc3C)CC2)o1,12.8 µM (active),
COc1ccccc1N1CCN(CCC(=O)Nc2ccc(F)cc2)CC1,8.91 µM (active),
O=C(CSc1ccc(-c2cccnc2)nn1)Nc1ccccc1C(F)(F)F,6.51 µM (active),
COc1ccc(C(=O)N2CCN(S(=O)(=O)c3ccc(C)cc3C)CC2)cc1OC,29.7 µM (active),
N#Cc1cccc(NC(=O)Cn2c3[n+](c4ccc(C(F)(F)F)cc42)CCCCC3)c1,0.424 µM (active),
Clc1ccc(-c2c[n+](Cc3ccc(Cl)cc3Cl)c3n2CCCCC3)cc1,0.244 µM (active),
COc1ccc(NC(=S)N2CCC(Cc3ccccc3)CC2)cc1OC,,0.714 (active)
Cc1ccc(S(=O)(=O)Nc2ccc(C(=O)Nc3ccncc3)cc2)cc1,14 µM (active),
c1csc(CNc2ncnc3nc[nH]c23)c1,31.3 µM (active),
O=C(CNC(=O)C1CCCCC1)OC(C(=O)c1ccccc1)c1ccccc1 (configuration not stated),,0.991 (active)
CCOC(=O)c1ccc2c(c1)n(CC)c(/C=C/N(C)c1ccccc1)[n+]2CC,0.185 µM (active),
Cc1sc2nc[nH]c(=O)c2c1-c1ccc(Cl)cc1,9.78 µM (active),
COc1ccc2c(ccc[n+]2CC(=O)c2ccccc2)c1,5.18 µM (active),
Cc1ccc(-n2c(-c3ccc(Cl)cc3)c[n+]3c2CCC3)cc1,0.0825 µM (active),
O=C(c1ccc([N+](=O)[O-])cc1)n1nc(-c2ccccc2)nc1NCc1ccc(F)cc1,24.6 µM (active),

SMILES,Potency,"parasitemia, lower = inhibition"
CCCCN(CCCNC(=O)C1CCN(C(=O)c2cc3sccc3n2C)CC1)Cc1ccccc1,0.389 µM (active),
COc1cccc(CN2CCN(c3nc4nonc4nc3N3CCCCC3)CC2=O)c1,5.78 µM (active),
CCOc1ccc(NC(=O)C[n+]2ccc(N(C)C)cc2)cc1,0.121 µM (active),
CO[C@@H]1[C@@H](OC2OC(C)C(OC3CC(C)(O)C(OC(=O)CC(C)C)C(C)O3)C(N(C)C)C2O)[C@@H](CC=O)C[C@@H](C)C(=O)/C=C\C2O[C@H]2C[C@@H](C)OC(=O)C[C@H]1OC(C)=O (some centres not stated),0.0981 µM (active),
CC(=O)NC[C@@H]1CN(c2ccc(N3CCOCC3)c(F)c2)C(=O)O1,18 µM (active),
CC1=Nc2cc(C(=O)N3CCCC3)ccc2Sc2ccc(C)cc21,,0.0412 (active)
O=C(Nc1ccccc1N1CCOCC1)c1cccc(S(=O)(=O)N2CCOCC2)c1,10.6 µM (active),
CC(C)C(=O)NCCSc1c[nH]c2ccccc12,5.01 µM (active),
CCCCOc1ccc(N2C(N)=NC(N)=NC23CCCCC3)cc1,4.34 µM (active),
CCOc1ccc(C(=O)Nc2ccc(N3CCN(C)CC3)cc2)cc1,,0.471 (active)
COc1ccc(CNC(=O)C2CCC(CNS(=O)(=O)c3cccc4cccnc34)CC2)cc1 (configuration not stated),38.9 µM (active),
COc1ccc(Nc2nnc(-c3ccc(C)cc3)c3ccccc23)cc1C(=O)N1CCCCC1,25.7 µM (active),
COCCNC(=O)c1cccc(OC2CCN(Cc3cccc(SC)c3)CC2)c1,,1.86
CCc1nc(SCC(=O)Nc2ccc(N(C)C)cc2)n[nH]1,15.1 µM (active),
CN(C)c1ccc(CN(C(=O)c2ccccc2Br)C2CCS(=O)(=O)C2)cc1 (configuration not stated),29.1 µM (active),
Brc1cccc(OCCCCN2CCCCC2)c1,2.79 µM (active),
CCOc1ccc(S(=O)(=O)Nc2cc(S(=O)(=O)N(CC)CC)ccc2N2CCCC2)cc1,13.9 µM (active),
CCCc1c(CC)c(=N)c2ccccc2n1C,0.113 µM (active),
